Drawing on PubChem BioAssay AID493012 (Sanford-Burnham Center for Chemical Genomics, 2011), this text covers inhibition for 94 compounds.

Each structure is given as a SMILES string. The campaign covered roughly 330,000 compounds. About 930 (0.28%) were called active.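 How the source made its calls: active means inhibition of at least 40% at 20 µM, with no more than 30% in the related APOBEC3A deaminase screen; inactive means the rest.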 What follows is part of a selection rich in actives, with near analogues and random picks from the rest.

The target of this assay is DNA dC->dU-editing enzyme APOBEC-3G (Homo sapiens) (UniProt Q9HC16). The assay is described as follows: inhibition of human A3G ssDNA deamination – biochemical, fluorescence, single-stranded DNA substrate, uHTS, primary screen (AID 493012).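 Further: plate controls were DMSO wells with A3G for no effect and wells lacking A3G enzyme for full effect.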 The note with it: recombinant A3G, ssDNA deamination FAM/TAMRA fluorescence; at 20 µM; stronger effect = higher value.
Chain of DNA dC->dU-editing enzyme APOBEC-3G (Homo sapiens) (Q9HC16 whole entry, looked up): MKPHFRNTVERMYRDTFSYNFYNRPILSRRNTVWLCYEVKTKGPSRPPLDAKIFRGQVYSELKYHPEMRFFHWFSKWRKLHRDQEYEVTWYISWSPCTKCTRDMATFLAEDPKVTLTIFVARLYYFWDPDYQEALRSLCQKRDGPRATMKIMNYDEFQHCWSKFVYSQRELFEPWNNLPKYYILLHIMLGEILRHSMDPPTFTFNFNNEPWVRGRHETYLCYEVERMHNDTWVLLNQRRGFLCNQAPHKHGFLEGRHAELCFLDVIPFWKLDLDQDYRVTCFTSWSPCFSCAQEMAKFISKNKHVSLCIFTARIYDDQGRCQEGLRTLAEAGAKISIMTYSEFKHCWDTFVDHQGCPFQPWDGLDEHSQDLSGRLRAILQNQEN
Regarding `COc1ccc(OC)c(NC(=O)c2sc3nc(C)cc(C)c3c2N)c1`, the inhibition (usually the drop in the measured response relative to a control, in per cent) was -11% (inactive).
Regarding `COC(=O)c1ccc2c(=O)n(CCN3CCOCC3)c(SCC(=O)Nc3cccc(OC)c3)nc2c1`, the inhibition is -3.78% (inactive).
Turning to `O=C(CN1CCN(C2CCS(=O)(=O)C2)CC1)N1N=C(c2ccc(Cl)cc2)CC1c1ccco1` (centres undefined), the inhibition is -3.9% (inactive).
For `COc1cccc(NC(=O)N2CCCC2C(=O)NC2CCCCC2)c1` (centres undefined), the inhibition was -7.25% (inactive).
For the compound `N#Cc1c(Cl)nc(-c2cccnc2)nc1-c1ccccc1`, the inhibition is -2.3% (inactive).
For the compound `CCCCn1c(N)c(N(CCOC)C(=O)c2sc3ccccc3c2Cl)c(=O)[nH]c1=O`, the inhibition is -7.98% (inactive).
Under `N#Cc1ccccc1-n1c(N)c(C(=O)N2CCCC2)sc1=S` stands 25.4% (inactive).
Under `CN(C(=O)c1cccc(NC(=O)Cc2cccc([N+](=O)[O-])c2)c1)C1CCCCC1` stands -1.19% (inactive).
With `CCCNC(=S)N1CCC(NC(=O)C23CC4CC(CC(C4)C2)C3)CC1`, the inhibition was -5.11% (inactive).
For the compound `CCn1cc(C(=O)NCC(=O)NC(C)(C)CO)c(=O)c2cc3c(cc21)OCO3`, the inhibition is 5.44% (inactive).
As for `O=c1[nH]c(CN2CCN(S(=O)(=O)c3ccc4c(c3)OCCO4)CC2)nc2sc3c(c12)CCCC3`, the inhibition was -9.39% (inactive).
Under `O=C(NCC(=O)N1CCCC(C(F)(F)F)C1)c1ccccc1F` (centres undefined) stands -2.23% (inactive).
In the case of `N=c1c2c3c(sc2ncn1CCCN1CCOCC1)CCCCC3` it was 2.15% (inactive); in that of `Cc1ncn(C23CC4CC(CC(O)(C4)C2)C3)n1`, -4.67% (inactive); in that of `COC(=O)COc1ccc(C2NC(=O)NC(C)=C2C(=O)NCc2ccccc2)cc1OC` (centres undefined), -1.01% (inactive).
Regarding `O=C1C=CC(=O)N1c1ccc(N2CCCCC2)cc1`, the inhibition was 56.8% (active).
Consider `Cc1cccc(NC(=O)C2CCCN(C(=O)Nc3ccc(F)cc3)C2)c1C` (centres undefined), for which the inhibition is -9.22% (inactive).
Regarding `COc1cccc(NC(=O)CN(C)C(=O)CSCc2nc3scc(-c4cccs4)c3c(=O)[nH]2)c1`, the inhibition is -7.77% (inactive).
`Cc1occc1-c1nnc(SCC(=O)NC2(C#N)CCCC2)n1C`: the inhibition is -13.5% (inactive).
Take `COc1cc(C(=O)Nc2ncccc2C)ccc1OCC(=O)N1CCOCC1`: the inhibition was -6.99% (inactive).
Regarding `CC(C)CCNC(=O)C1CCC(CNc2c(N3CCC(C)CC3)c(=O)c2=O)CC1` (centres undefined), the inhibition was -1.82% (inactive).
In the case of `COc1ccc(Cc2n[nH]c(=S)n2NC(=O)Nc2ccc(C)cc2)cc1` it was 26.9% (inactive).
In the case of `O=c1c2ccccc2nnn1CSc1nc2sc3c(c2c(=O)n1CC1CCCO1)CCC3` (centres undefined), the inhibition was -0.082% (inactive).
Regarding `O=S(=O)(N/N=C\c1cccn1-c1ccccc1)c1ccc2ccccc2c1`, the inhibition was -6.33% (inactive).
Under `COc1ccc(OCc2n[nH]c(=S)n2N)cc1` stands 59.6% (active); under `Cc1nnc(SCC(=O)NNC(=O)c2ccc(Cl)cc2)n1CC1CCCO1` (centres undefined), -0.693% (inactive); under `COC(=O)c1c(C)c(C)nc(N)c1C#N`, -1.41% (inactive).
For `Cc1ccc(S(=O)(=O)CC(=O)Nc2sc(C)c(C)c2C(N)=O)cc1`, the inhibition is 19.4% (inactive).
For `O=C(Cc1ccc(Br)cc1)NCCc1ccccc1`, the inhibition was -5.45% (inactive).
For the compound `NC(=O)C1CCN(C(=O)c2ccc(F)c(S(=O)(=O)N3CCOCC3)c2)CC1`, the inhibition was -4.4% (inactive).
Take `COc1ccc(NC(=O)c2sc(N3CCOCC3)nc2-c2ccccc2)c(OC)c1`: the inhibition was -6.69% (inactive).
Take `O=C(CSc1nc2[nH]ncc2c(=O)[nH]1)Nc1ccc(F)cc1`: the inhibition is -9.68% (inactive).
For the compound `Cn1c(N)cc(-c2ccc(F)cc2)c(C#N)c1=O`, the inhibition is -8.38% (inactive).
In the case of `CC(=O)N(C1=C(Cl)C(=O)c2ccccc2C1=O)c1ccc(C(=O)O)cc1` it was 89.2% (active).
`O=C(COc1cc(Cl)c(Cl)cc1Cl)NC(=O)NC1CCCC1`: the inhibition is -1.68% (inactive).
In the case of `CCn1c(CN2C(=O)CSc3ccccc32)n[nH]c1=S` it was 43.9% (active).
On to `COc1ccc(C2CC(c3ccc([N+](=O)[O-])cc3)=NN2C(C)=O)cc1` (centres undefined), for which the inhibition is 1.76% (inactive).
Turning to `CCCn1c(O)c(CN2CCCC(C)C2)c(C)c(C#N)c1=O` (centres undefined), the inhibition was -4.49% (inactive).
Consider `Cc1ccc(NC(=O)CN(C)C(=O)c2ccc(Cl)c(S(=O)(=O)NCc3ccco3)c2)cc1`, for which the inhibition is -5.2% (inactive).
Take `CCOC(=O)c1sc(=S)n2c1[nH]c(=O)c1ccc(C(=O)OC)cc12`: the inhibition is 41.3% (active).
For `COc1ccc2c(C)cc3nnnn3c2c1`, the inhibition is -2.56% (inactive).
In the case of `COc1cc(C(=S)N2CCOCC2)ccc1O` it was -1.79% (inactive); in that of `Brc1ccc(C2CC(c3ccccc3)=Nc3ccccc3N2)cc1` (centres undefined), -3.13% (inactive); in that of `CN(c1ccccc1)S(=O)(=O)c1ccc(Cl)c(C(=O)NCCc2c[nH]c3ccccc23)c1`, -7.53% (inactive).
In the case of `CCC(C)(C)NC(=O)c1cc([N+](=O)[O-])ccc1N1CCCCC1` it was -0.515% (inactive); in that of `CCc1c(C)[nH]c(=S)c(C#N)c1C`, 40.3% (active); in that of `Cc1ccccc1N1CC(C(=O)Nc2ccc3c(c2)OCO3)CC1=O` (centres undefined), -5.81% (inactive).
In the case of `Cc1ccc(C(=O)c2c(NC(=O)c3ccccc3)sc(C)c2C)cc1` it was 43.3% (active); in that of `CCN(CC)CC(=O)Nc1sc2c(c1C(=O)c1ccccc1C)CCC2`, 1.14% (inactive).
For the compound `O=c1[nH]c2ccccc2n2c(-c3ccccc3)nnc12`, the inhibition is 83.4% (active).
Under `COc1ccc(NC(=O)c2oc3ccc(S(=O)(=O)N4CCOCC4)cc3c2C)cc1` stands -7.26% (inactive); under `COc1cccc(NCCC(=O)c2cccc([N+](=O)[O-])c2)c1`, 1.63% (inactive).
Under `COCc1c(N)c(C)nc(Cl)c1C#N` stands 66.3% (active); under `CN(C)c1nc(NN)nc(Nc2ccc(F)cc2)n1`, -0.168% (inactive); under `CC1c2nc3ccccc3n2C(CC(=O)NCCCN2CCOCC2)C(=O)N1Cc1ccccc1` (centres undefined), -9.69% (inactive).
In the case of `O=C(Nc1ccncc1)Nc1ccc(F)cc1`, the inhibition was -2.01% (inactive).
As to `Cc1cc(C)n(C(=O)c2ccc(C)c(S(=O)(=O)N3CCOCC3)c2)n1`, the inhibition was 0.652% (inactive).
On to `COc1ccccc1-n1c(-c2cc(-c3ccco3)[nH]n2)n[nH]c1=S`, for which the inhibition is 66.2% (active).
As to `CCOc1ccc(-c2n[nH]c(=S)n2/N=C/c2cc3c(cc2[N+](=O)[O-])OCO3)cc1`, the inhibition is 1.59% (inactive).
`CCOC(=O)C1CCN(S(=O)(=O)c2cc(F)ccc2OC)CC1`: the inhibition was -1.04% (inactive).
Take `Nc1ccccc1SC(C[N+](=O)[O-])c1ccccc1` (centres undefined): the inhibition was 75.7% (active).
Turning to `O=c1c2ccccc2oc2nc(C3CCCCC3)n(Cc3ccco3)c(=O)c12`, the inhibition is -6.57% (inactive).
For `Cc1ccc(CN2CCN(/N=C/c3ccco3)CC2)c(C)c1`, the inhibition was -10.3% (inactive).
In the case of `Cc1n[nH]c(=S)n1/N=C/c1ccc(Br)o1`, the inhibition was 40.4% (active).
For `S=c1[nH]nc(-c2cc(-c3ccccc3)n[nH]2)n1/N=C/c1c2ccccc2cc2ccccc12`, the inhibition was 43.4% (active).
In the case of `CC(=O)N1C(=O)/C(=C2\SC(=S)N(NC(=O)c3ccc(O)cc3)C2=O)c2ccccc21` it was 1.88% (inactive); in that of `CC(Oc1ccc(F)cc1)C(=O)Nc1ccccc1C(=O)NC1CC1` (centres undefined), -11.6% (inactive).
`S=c1[nH]nc2c3c4c(sc3ncn12)CCCC4`: the inhibition is 50.1% (active).
With `COC(=O)c1c(C)[nH]c(C)c1-c1ccc([N+](=O)[O-])cc1`, the inhibition is -8.28% (inactive).
In the case of `COc1ccc2[nH]c(C(=O)N3CCN(C)CC3)c(C)c2c1` it was -7.04% (inactive); in that of `CCOC(=O)C(NC(C)=O)C(=O)Nc1ccc(OC)cc1` (centres undefined), -5.93% (inactive); in that of `CCn1cc(C(=O)N2CC(C)CC(C)C2)c(=O)c2cc(S(=O)(=O)N3CCCC3)ccc21` (centres undefined), -1.06% (inactive).
Take `Cc1ccccc1-n1cc(CNC(=O)C2CCC(=O)N(C3CC3)C2)cn1` (centres undefined): the inhibition was -4.71% (inactive).
`COc1ccc(C2(C)ON(c3ccccc3C(F)(F)F)C2=O)cc1` (centres undefined): the inhibition is -6.81% (inactive).
Turning to `COC(=O)c1cccc(-n2[nH]nnc2=S)c1`, the inhibition is 59% (active).
`O=c1cnnc(Nc2ccccc2)[nH]1`: the inhibition is -1.93% (inactive).
For the compound `CCNC(=O)CC1C(=O)N(c2ccc(F)cc2)C(=O)N1CCc1sccc1C` (centres undefined), the inhibition was -6.98% (inactive).
In the case of `COc1ccc(/C=N/n2nnnc2N)cc1OC`, the inhibition was -3.77% (inactive).
`CN(C)c1ccc(C(CNC(=O)c2ccc(F)cc2)c2c[nH]c3ccccc23)cc1` (centres undefined): the inhibition is -2.56% (inactive).
Under `COc1cc(C2/C(=C(\O)c3ccc4c(c3)CC(C)O4)C(=O)C(=O)N2Cc2ccco2)ccc1O` (centres undefined) stands -3.83% (inactive).
As for `CCOc1cc(C(=S)N2CCOCC2)ccc1OS(=O)(=O)c1ccc(Br)cc1`, the inhibition was -3.84% (inactive).
On to `COc1ccc(CNC(=O)C2CCN(C(=O)c3ccco3)CC2)cc1`, for which the inhibition is -11.5% (inactive).
Under `COc1ccc2[nH]c(=S)cc(C)c2c1` stands 45.8% (active).
Under `CNS(=O)(=O)c1ccc(NC(=O)Nc2ccc3c(c2)OCO3)cc1` stands -9.95% (inactive).
On to `COc1ccccc1/C=C/C=N/n1c(-c2ccc(Cl)cc2Cl)n[nH]c1=S`, for which the inhibition is -7.26% (inactive).
Take `Cc1nc(Cl)c(C#N)c2c1CCCC2`: the inhibition was -4.63% (inactive).
On to `O=C1CC(N2CCN(c3ccc(F)cc3)CC2)C(=O)N1c1ccccc1` (centres undefined), for which the inhibition was -7.4% (inactive).
Regarding `COC(=O)c1sccc1NC(=O)CC1C(=O)NCCN1C(=O)Nc1ccc(F)cc1F` (centres undefined), the inhibition is -4.83% (inactive).
Regarding `CCC(C)NC(=O)C1c2ccccc2Oc2ccccc21` (centres undefined), the inhibition is -4.18% (inactive).
Under `COc1ccc(N2CC(C(=O)NCCS(=O)(=O)N3CCN(c4ccccc4)CC3)CC2=O)cc1` (centres undefined) stands -3.81% (inactive); under `S=c1[nH]nc(NCCc2ccccc2)s1`, 43.1% (active).
Consider `O=C(NCC1CCCCC1)c1cc(S(=O)(=O)N2CCCCC2)ccc1N1CCOCC1`, for which the inhibition was -1.87% (inactive).
Under `Cc1cc(-c2n[nH]c(=S)n2-c2ccc(C)c(C)c2)no1` stands 45.2% (active); under `Cc1cc(-c2ccccc2)nc(N2CCC(C(=O)NC34CC5CC(CC(C5)C3)C4)CC2)n1`, -9.15% (inactive).
